Gli-Sufu antag: Gli-Sufu pathway antagonism | Sufu-KO-LIGHT fibroblasts, Gli luciferase reporter luminescence | inhibition, % at 5 µM | 340,000 tested, 0.74% active | AID 588413;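 active = inhibition above about 55%, limit read from the data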
SRC1 inh: inhibitors of human steroid receptor coactivator 1 (SRC1) | HEK293 GAL4-SRC1 luciferase reporter, luminescence | inhibition, % at 3.6 µM | 360,000 tested, 0.12% active;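 active = inhibition above the campaign mean plus 3 SD, with each screening campaign given its own cutoff, cut at about 60% in these data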
Target sequence (Q15788 whole entry, looked up, the tested form may be a part): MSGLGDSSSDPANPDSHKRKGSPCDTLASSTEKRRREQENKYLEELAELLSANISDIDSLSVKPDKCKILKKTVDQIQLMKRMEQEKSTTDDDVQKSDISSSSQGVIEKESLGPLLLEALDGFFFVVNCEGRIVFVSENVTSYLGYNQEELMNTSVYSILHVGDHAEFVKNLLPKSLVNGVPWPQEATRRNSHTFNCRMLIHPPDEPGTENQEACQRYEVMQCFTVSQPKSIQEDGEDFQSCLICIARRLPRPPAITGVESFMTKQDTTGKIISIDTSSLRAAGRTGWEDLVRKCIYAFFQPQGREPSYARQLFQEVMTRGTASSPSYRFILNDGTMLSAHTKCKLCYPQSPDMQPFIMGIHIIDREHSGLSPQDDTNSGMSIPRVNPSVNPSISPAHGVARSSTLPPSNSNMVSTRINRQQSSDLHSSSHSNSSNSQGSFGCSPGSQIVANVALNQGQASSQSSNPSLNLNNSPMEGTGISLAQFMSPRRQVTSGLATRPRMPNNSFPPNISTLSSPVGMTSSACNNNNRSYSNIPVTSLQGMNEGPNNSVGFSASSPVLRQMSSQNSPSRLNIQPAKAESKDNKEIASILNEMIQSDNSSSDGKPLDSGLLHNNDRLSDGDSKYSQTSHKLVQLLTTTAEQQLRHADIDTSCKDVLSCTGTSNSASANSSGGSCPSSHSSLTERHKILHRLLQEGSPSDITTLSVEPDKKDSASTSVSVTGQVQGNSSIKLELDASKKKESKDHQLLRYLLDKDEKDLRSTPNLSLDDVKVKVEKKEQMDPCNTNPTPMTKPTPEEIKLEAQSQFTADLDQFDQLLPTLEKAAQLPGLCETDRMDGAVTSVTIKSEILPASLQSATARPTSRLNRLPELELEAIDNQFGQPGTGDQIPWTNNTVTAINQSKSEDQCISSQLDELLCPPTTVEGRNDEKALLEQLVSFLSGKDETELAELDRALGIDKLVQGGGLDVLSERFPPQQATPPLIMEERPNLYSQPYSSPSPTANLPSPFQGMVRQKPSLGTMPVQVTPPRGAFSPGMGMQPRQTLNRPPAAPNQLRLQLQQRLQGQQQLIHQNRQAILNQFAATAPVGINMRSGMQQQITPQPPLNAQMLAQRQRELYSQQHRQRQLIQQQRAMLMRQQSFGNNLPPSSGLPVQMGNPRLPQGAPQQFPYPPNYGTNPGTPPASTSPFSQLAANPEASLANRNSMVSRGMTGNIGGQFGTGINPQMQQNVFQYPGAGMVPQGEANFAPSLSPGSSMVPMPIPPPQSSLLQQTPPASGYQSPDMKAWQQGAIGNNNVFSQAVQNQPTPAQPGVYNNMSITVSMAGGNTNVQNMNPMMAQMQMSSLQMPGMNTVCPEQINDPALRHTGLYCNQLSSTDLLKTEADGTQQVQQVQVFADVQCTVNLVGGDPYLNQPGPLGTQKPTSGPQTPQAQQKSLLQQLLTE
NCOA2 inhibitor: human SRC2 (NCOA2) inhibition; 370,000 tested, 0.17% active; HEK293 GAL4-SRC2 luciferase reporter, luminescence; inhibition, % at 9 µM; Q15596;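 active = inhibition above the mean inhibition of all tested compounds plus 3 SD, set per campaign, cut at about 52% in these data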
NR2F2 inh: NR2F2 (human) inhibition, primary screen | P24468 | HEK293T NGFI-A luciferase reporter, luminescence | inhibition, % at 8.6 µM | 370,000 tested, 0.7% active | AID 686940;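 active = inhibition above a per-plate cutoff, mean inhibition of test wells between control levels plus 3 SD, cut at about 38% in these data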;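 note: cells cotransfected with COUP-TFII expression vector driving the NGFI-A reporter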
NR5A2 inv ag: inverse agonists of human LRH-1 (NR5A2) | O00482 | HEK293T StAR-luciferase reporter, LRH-1 transfected, 24 h | inhibition, % at 3.6 µM | 360,000 tested, 0.13% active | AID 602396;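 active = inhibition above the mean inhibition of all tested compounds plus 3 SD, cut at about 73% in these data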
SRC3 inh: human NCOA3 inhibition. 360,000 tested, 0.17% active. inhibition, % at 3.6 µM. HEK293 GAL4-SRC3 luciferase reporter, luminescence. AID 588352;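 active = inhibition above a per-campaign cutoff, the mean of all compounds plus 3 SD, cut at about 60% in these data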;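 note: higher means less SRC3-driven luciferase light from the GAL4 reporter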
Hits are given with their value; – = inactive; · = no result shown. Most compounds without a hit are left out; they make up all but 1.3% or so of the library.

SMILES | Gli-Sufu antag | SRC1 inh | NCOA2 inhibitor | NR2F2 inh | NR5A2 inv ag | SRC3 inh
Cc1nc(N2CCN(C(=O)c3ccco3)CC2)c2c3c(sc2n1)CC(C)CC3 (stereo not drawn) | 79.2 | – | – | – | – | –
C=C1C(=O)[C@]23C[C@H]1CC[C@H]2[C@]1(C)[C@@H](OC(C)=O)CC[C@@](C)(C(=O)OC)[C@H]1C[C@@H]3OC(C)=O | · | – | – | – | – | –
C#CCNC(=O)C[C@H]1C(=O)N(Cc2ccc(OC)cc2)C2=CCCC[C@@]21C(=O)OCC | · | · | – | – | · | ·
O=[N+]([O-])c1ccc(NC(c2ccccc2)c2ccc3cccnc3c2O)cc1 (stereo not drawn) | 70 | 73 | – | – | – | 87
O=C1C2C(CC3c4ccccc4CCN32)CN1c1ccccc1 (stereo not drawn) | · | · | – | – | · | ·
O=S(=O)(c1ccc(NC(=S)NCc2cccnc2)cc1)N1CCCCC1 | – | 67 | – | – | 73 | –
CN1CC(O)([C@H](Cc2ccccc2)NC(=O)OC(C)(C)C)OCC1C(=O)NCc1cccc2ccccc12 (stereo partly drawn) | · | · | · | – | · | ·
COc1cccc(C(NC(C)=O)c2ccc3cccnc3c2O)c1 (stereo not drawn) | 69 | – | – | – | 76 | –
COc1ccc([C@@]23CCN=C2c2[nH]c4ccccc4c2CCN3)c(N)c1 | · | · | · | – | · | ·
CN(C)c1ccc(/C=C/c2cccc[n+]2[O-])cc1 | – | – | – | – | – | –
CN(C)c1ccc(/C=C/c2ccc3c4ccccc4ccc3[n+]2-c2ccccc2)cc1 | 91.7 | 70.8 | – | 85.0 | 90.9 | 77.2
COc1ccc(C(C(=O)NC2CCCCC2)N(C(=O)CCl)c2cccc(Cl)c2)cc1 (stereo not drawn) | · | – | – | – | – | 69.1
C(=NNc1ccc2ccccc2n1)c1ccccn1 | · | 72.1 | – | – | 79.8 | 68.4
NC(=S)N1OC[C@@H]2COc3ccc4ccccc4c3[C@@H]21 | – | – | 54 | – | – | –
C[C@H](CO)N1C[C@H](C)[C@H](CN(C)S(=O)(=O)c2cccs2)Oc2ncc(Br)cc2C1=O | · | · | – | – | · | ·
COc1cc(CN2CCN(CCCc3ccccc3)CC2CCO)cc(OC)c1 (stereo not drawn) | – | – | – | – | – | –
COc1ccc(N(C(=O)CCl)C(C(=O)NCCc2ccccc2)c2cccs2)cc1 (stereo not drawn) | 95 | – | – | – | – | 71
CCCOC(c1ccccc1)(c1ccc(C(F)(F)F)cc1)C(Oc1nc(C)cc(C)n1)C(=O)O (stereo not drawn) | – | 61.0 | – | – | 81.1 | 71.0
C[n+]1c(-c2ccccc2)cc2c(=Cc3ccccc3)c3ccccc3n21 | 77 | – | – | – | – | 62
CC(=O)c1cccc(NC(=O)c2cccc(S(=O)(=O)N3CCOCC3)c2)c1 | – | – | – | – | – | –
NC1=NC[C@H](Cc2ccccc2)N1CCCCC1CCCCC1 | 58 | – | – | – | – | –
Cc1ccc(CNC(=O)CN(c2ccc(C)cc2)S(=O)(=O)c2c(C)nn(C)c2C)cc1 | – | – | – | – | – | –
Oc1ccccc1N=Nc1nc(-c2ccccc2)c(-c2ccccc2)[nH]1 | 93 | 74 | – | – | 98 | 87
CCc1cccc2sc(N3CCN(C(=O)c4ccc([N+](=O)[O-])o4)CC3)nc12 | 76 | – | · | · | – | –
COc1cc(NS(C)(=O)=O)ccc1Nc1c2ccccc2nc2ccccc12 | 74 | 62 | – | – | – | 64
SMILES | Gli-Sufu antag | SRC1 inh | NCOA2 inhibitor | NR2F2 inh | NR5A2 inv ag | SRC3 inh
COc1ccc(Cn2c(C)c(CC(=O)Nc3ccc(Oc4cccnc4)c(C)c3)c3ccccc32)cc1 | · | · | – | – | · | ·
CCCCc1c(-c2ccccc2OC)ncn1Cc1c(Cl)cccc1Cl | · | · | – | – | · | ·
O=C(c1ccccc1Oc1ccccc1)N1CCC(Oc2cccnc2)CC1 | · | · | – | – | · | ·
Cc1ccccc1NC1=C/C(=N\S(=O)(=O)c2cccs2)c2ccccc2C1=O | – | 79.5 | – | – | – | 87.5
CC(C)C[C@H]1COc2cccc(NCCO)c2S(=O)(=O)N1 | · | · | – | – | · | ·
COc1ccc(Cc2nc3ccc(C(=O)N4CCCC4)cc3o2)cc1OC | – | – | – | – | – | –
CCCn1cc(C(=O)Nc2ccc(Oc3cccnc3)cc2)c2ccccc21 | · | · | – | – | · | ·
